# Source: PubChem BioAssay AID1259421 (Broad Institute, 2018)
# Values joined by “and” are separate entries in the source; they are usually repeats but may differ in a detail not shown here. Equal entries are not always repeated. The whole screen tested about 6,400 compounds, of which about 610 (9.5%) were called active. Rule as the data show it: active = activity change below about -70%; inconclusive = no clear call, values can overlap the other calls; inactive = above that. The full list was thinned out, with actives kept by preference. A structure can be active in one record and inactive in another.
# Test: Toxoplasma gondii ME49Luc growth in HeLa cells, luciferase, no IFN-y, primary screen (AID 1259421)
# Conditions: T. gondii ME49Luc in HeLa, 72 h, stronger effect = lower value, concentration not given here
row,SMILES,"activity change, negative = inhibition"
1,O=c1c(-c2cc(O)c(O)c(O)c2)coc2cc(O)c(O)c(O)c12,8.75% (inactive)
2,CCCC(=O)Oc1ccc2[nH]c(C(=O)c3cc4ccccc4[nH]3)cc2c1,5.11% (inactive)
3,CC(C)n1nc(-c2cc3cc(O)ccc3[nH]2)c2c(N)ncnc21,-50.4% (inactive)
4,NC(CSSCC(N)C(=O)O)C(=O)O (stereo not given),13.9% (inactive)
5,O=S(=O)(O)c1ccc(-c2c3nc(c(-c4ccc(S(=O)(=O)O)cc4)c4ccc([nH]4)c(-c4ccc(S(=O)(=O)O)cc4)c4nc(c(-c5ccc(S(=O)(=O)O)cc5)c5ccc2[nH]5)C=C4)C=C3)cc1,-0.332% (inactive)
6,O=C(N/N=C/c1ccc([N+](=O)[O-])o1)c1ccc(O)cc1,-85.5% (active)
7,COc1cc(/C=C(\C#N)C(N)=O)cc(CSc2nc3ccccc3s2)c1O,-5% (inactive)
8,C[C@H](CCC(=O)O)[C@@H]1CC[C@H]2[C@@H]3CC[C@@H]4C[C@H](O)CC[C@]4(C)[C@H]3CC[C@@]21C,11.8% (inactive)
9,CC12C=CCC1C1CCC3CC(=O)CCC3(C)C1CC2 (stereo not given),14.3% (inactive)
10,CC/C(=C(\c1ccccc1)c1ccc(OCCN(C)C)cc1)c1ccccc1,13.1% (inactive) and -14.7% (inactive) and -6.44% (inactive)
11,O=C(c1ccc(OCCCc2cnc[nH]2)cc1)C1CC1,31.1% (inactive)
12,O=C(/C=C/c1ccc(CN(CCO)CCc2c[nH]c3ccccc23)cc1)NO,-83.9% (active)
13,COc1ccccc1C1(O)CCN(CCCn2c3ccccc3c3ccccc32)CC1,-73.1% (active) and -52.5% (inactive)
14,COc1ccccc1N1CCN(CC(C(=O)NC(C)(C)C)c2ccccc2)CC1 (stereo not given),6.24% (inactive)
15,O=C(O)c1cc(Oc2ccc([N+](=O)[O-])cc2)cc(Oc2ccc([N+](=O)[O-])cc2)c1,4.54% (inactive) and 5.04% (inactive)
16,CC(=O)N[C@H]1[C@H]([C@H](O)[C@H](O)CO)O[C@](O)(C(=O)O)C[C@@H]1O,19.2% (inactive)
17,CCNC(=O)CCC/C=C/C[C@@H]1[C@H](C=C[C@H](O)CCc2ccccc2)[C@@H](O)C[C@@H]1O,-1.53% (inactive)
18,COc1cccc2c1C(=O)c1c(O)c3c(c(O)c1C2=O)C[C@@](O)(C(=O)CO)C[C@@H]3O[C@H]1C[C@H](N)[C@H](O)[C@H](C)O1,-78.1% (active) and -79.4% (active)
19,O=c1cc[nH]c2cc(Cl)ccc12,10.2% (inactive)
20,Cc1onc(-c2ccccc2)c1C(=O)N[C@@H]1C(=O)N2[C@@H](C(=O)O)C(C)(C)S[C@@H]12,3.42% (inactive)
21,Cc1c[nH]c2ccccc12,-2.35% (inactive)
22,CC(=O)N[C@H](Cc1c[nH]c2ccccc12)C(=O)OCc1cc(C(F)(F)F)cc(C(F)(F)F)c1,6.34% (inactive)
23,CC(SC(=O)c1cccs1)C(=O)NCC(=O)O (stereo not given),13% (inactive)
24,CN(C)N(C)C(=O)[C@@]1(Cc2ccccc2)CCCN(C(=O)[C@@H](Cc2c[nH]c3ccccc23)NC(=O)C(C)(C)N)C1,17.2% (inactive)
25,CC(=O)[C@@]12OC(C)(c3ccccc3)O[C@@H]1C[C@H]1[C@@H]3CCC4=CC(=O)CC[C@]4(C)[C@H]3CC[C@@]12C (stereo not given in full),-52.9% (inactive)

row,SMILES,"activity change, negative = inhibition"
1,Nc1nc2c(sc(=O)n2[C@@H]2O[C@H](CO)[C@@H](O)[C@H]2O)c(=O)[nH]1,-8.34% (inactive)
2,CC(=O)[C@H]1CCC2C3CC=C4C[C@@H](O)CC[C@]4(C)C3CC[C@@]21C (stereo not given in full),1.09% (inactive)
3,CC[C@H](C)[C@H](NC(=O)[C@H](Cc1ccc(O)cc1)NC(=O)[C@@H](NC(=O)[C@H](CCCN=C(N)N)NC(=O)[C@@H](N)CC(=O)O)C(C)C)C(=O)N[C@@H](Cc1cnc[nH]1)C(=O)N1CCC[C@H]1C(=O)O,8.39% (inactive)
4,Cc1ccc(S(=O)(=O)Nc2nc3ccccc3nc2Nc2ccc3nsnc3c2)cc1,1.14% (inactive)
5,CCCCn1c(=O)c2[nH]c(C34CC5CC(CC3C5)C4)nc2n(CCCO)c1=O,12% (inactive) and -13.1% (inactive)
6,CC(C)C(=O)OC[C@@]1(N=[N+]=[N-])O[C@@H](n2ccc(N)nc2=O)[C@H](OC(=O)C(C)C)[C@@H]1OC(=O)C(C)C,6.96% (inactive)
7,C=CC(C)(O)CC[C@@H]1[C@@]2(C)CCCC(C)(C)C2CC[C@@]1(C)O (stereo not given in full),13.1% (inactive)
8,CC(C)NC(=O)COc1cccc(-c2nc(Nc3ccc4[nH]ncc4c3)c3ccccc3n2)c1,-49.1% (inactive)
9,CCC(=O)OCC(=O)[C@@]1(OC(=O)CC)[C@H](C)CC2C3C([C@@H](O)C[C@@]21C)[C@@]1(C)C=CC(=O)C=C1C[C@H]3Cl (stereo not given in full),2.29% (inactive)
10,CCCNC(=O)Nc1ccc(Oc2ncnc3cc(OC)c(OC)cc23)cc1Cl,6.99% (inactive)
11,Nc1nc(N)c([NH2+][O-])c(OCC2CCCCC2)n1,6.35% (inactive)
12,N#CC(Cc1ccc(O)cc1)c1ccc(O)cc1 (stereo not given),6.16% (inactive) and 5.25% (inactive)
13,C/C(=C\c1csc(C)n1)[C@@H]1C[C@@H]2O[C@]2(C)CCC[C@H](C)[C@H](O)[C@@H](C)C(=O)C(C)(C)[C@@H](O)CC(=O)N1,-94.8% (active)
14,CNC(=O)c1cc(COc2nnc(Nc3ccc(Cl)cc3)c3ccoc23)ccn1,-9.12% (inactive)
15,OC(c1ccccc1)C1CCN(CCc2ccccc2)CC1 (stereo not given),5.4% (inactive) and 0.692% (inactive)
16,CC(C)C[C@H](NC(=O)[C@H](CCc1ccccc1)NC(=O)CN1CCOCC1)C(=O)N[C@@H](Cc1ccccc1)C(=O)N[C@@H](CC(C)C)C(=O)[C@@]1(C)CO1,-76.7% (active)
17,NC(N)=NC(N)=NCCc1ccccc1,-13.4% (inactive)
18,COc1cc([C@@H]2c3cc4c(cc3[C@@H](O[C@@H]3O[C@@H]5CO[C@@H](c6cccs6)O[C@H]5[C@H](O)[C@H]3O)[C@H]3COC(=O)[C@H]23)OCO4)cc(OC)c1O,-72.9% (active)
19,Cn1cccc1/C=C1\C(=O)NC(=O)c2ccccc21,-4.19% (inactive)
20,CCc1nc(N)nc(N)c1-c1ccc(Cl)cc1,-89.2% (active) and -80% (active)
21,CC1CCC(NC(=O)N(CCCl)[NH2+][O-])CC1 (stereo not given),75.3% (inactive)
22,C[C@@H]1CN(Cc2ncccn2)C[C@H]1c1nc2c(cnn2C2CCOCC2)c(=O)[nH]1,4.49% (inactive)
23,CCCCC[C@H](O)/C=C/[C@@H]1[C@H]2C/C(=C/CCCC(=O)O)O[C@H]2C[C@H]1O,13.9% (inactive)
24,O=c1[nH]c(=O)n([C@H]2C[C@H](O)[C@@H](CO)O2)cc1C(F)(F)F,-19.7% (inactive) and 1.85% (inactive)
25,O=C(Nc1cc(C(F)(F)F)cc(C(F)(F)F)c1)c1cc(Cl)ccc1O,-83.9% (active)

row,SMILES,"activity change, negative = inhibition"
1,COc1cc(N2CCC(N3CCN(C)CC3)CC2)ccc1Nc1ncc(Cl)c(Nc2ccccc2S(=O)(=O)C(C)C)n1,-84.8% (active)
2,CC(C)(C)c1cc(O)c(C(C)(C)C)cc1O,7.89% (inactive)
3,COc1cc(-c2ccc(=O)[nH]n2)ccc1OC(F)F,-98.8% (active) and -89.5% (active)
4,O=c1ccc2ccc(OCCCCN3CCN(c4cccc5sccc45)CC3)cc2[nH]1,10.5% (inactive)
5,CCCCc1nc2ccn(CC(=O)N(C)C)c(=O)c2n1Cc1ccc(-c2ccccc2-c2nn[nH]n2)cc1,18.6% (inactive) and -0.527% (inactive)
6,COc1cc(-c2coc3cc(OCc4ccccc4)c(OC)c(O)c3c2=O)cc(OCc2ccccc2)c1OC,-39.8% (inactive)
7,CC(=O)[C@]1(O)Cc2c(O)c3c(c(O)c2[C@@H](O[C@H]2C[C@H](N)[C@H](O)[C@H](C)O2)C1)C(=O)c1ccccc1C3=O,-72.5% (active) and -66% (inactive) and -71.5% (active)
8,CCC[C@H](NC(=O)/C(C#N)=C/c1cccc(Br)n1)c1ccccc1,-77% (active)
9,CON=C1C[C@]2(C[C@@H]3C[C@@H](C/C=C(\C)C[C@@H](C)/C=C/C=C4\CO[C@@H]5[C@H](O)C(C)=C[C@@H](C(=O)O3)[C@]45O)O2)O[C@H](/C(C)=C/C(C)C)[C@H]1C,-67.7% (inactive)
10,Cc1cccc(C)c1NC(=O)CC12CCCN1CCC2,13.3% (inactive)
11,Nc1ncnc2c1c(-c1cccc(OCc3ccccc3)c1)cn2C1CC(CN2CCCC2)C1 (stereo not given),-69.4% (inactive)
12,CN1C[C@H]2C[C@@H]1CN2c1cc2c(cc1F)c(=O)c(C(=O)O)cn2C1CC1,7.36% (inactive)
13,Cn1nnc(-c2ccc(-c3ccc(N4C[C@H](CO)OC4=O)cc3F)cn2)n1,60.5% (inactive)
14,Cc1ccc2c(=O)c3ccccc3n(CCCN)c2c1C,-91.1% (active) and -77% (active)
15,CC(C)CCCC(C)[C@H]1CCC2C3C(=O)C=C4C[C@@H](O)CC[C@]4(C)C3CC[C@@]21C (stereo not given in full),-7.52% (inactive)
16,N#CC(c1ccnc(OCc2ccc(CN3CCOCC3)cc2)n1)c1nc2ccccc2s1 (stereo not given),-29.2% (inactive)
17,O=C(Nc1ccc([N+](=O)[O-])cc1Cl)c1cc(Cl)ccc1O,-93% (active) and 4.01% (inactive)
18,CC1(COc2ccc(CC3SC(=O)NC3=O)cc2)CCCCC1 (stereo not given),54.6% (inactive) and 38.2% (inactive)
19,COc1cc2ncnc(Oc3cccc(NC(=O)Nc4cc(C(C)(C)C(F)(F)F)on4)c3)c2cc1OC,-78.4% (active)
20,C[C@]12CCC3c4ccc(OC(=O)c5ccccc5)cc4CCC3C1CCC2=O (stereo not given in full),-55.9% (inactive)
21,CC(C)c1cc(C(=O)N2Cc3ccc(CN4CCN(C)CC4)cc3C2)c(O)cc1O,-63.5% (inactive)
22,CN(C)C(=S)SC(=S)N(C)C,39.1% (inactive)
23,C=C1C2CC[C@@]3(C)[C@H](c4ccoc4)OC(=O)C[C@]13O[C@H]1CC(=O)C(C)(C)[C@H](C(O)C(=O)OC)[C@@]21C (stereo not given in full),-2.51% (inactive)
24,COc1ccc(S(=O)(=O)N2CCCN(S(=O)(=O)c3ccc(OC)c(OC)c3)CC2)cc1OC,0.269% (inactive)
25,CCCCC(C)(C)[C@H](O)/C=C/[C@H]1[C@H](O)CC(=O)[C@@H]1C/C=C\CCCC(=O)O,16.3% (inactive)
